Screening data from PubChem.
PrP 5UTR inh – inhibition of PrP 5' UTR reporter expression; cell-based PrP 5' UTR mRNA reporter, plate reader; inhibition, % (test concentration not listed); hit rate 0.35% among 340,000; AID 488862; in the data active = inhibition above about 52%
BJeLR viability – BJeLR cell viability loss | BJeLR (HRASV12) viability, CellTiter-Glo ATP luminescence, 48 h | inhibition, % (concentration not given with the values) | hit rate 0.17% among 300,000 | AID 1554; in the data active = inhibition above about 50%
MazEF act – increases E. coli MazEF RNase cleavage of RNA. activation, % at 20 µM. hit rate 0.32% among 350,000. P0AE70. AID 504720. FAM/BHQ RNA-DNA oligo cleavage fluorescence, 5 h; in the data active = activation above about 50%
Target sequence (P0AE70 whole entry, looked up): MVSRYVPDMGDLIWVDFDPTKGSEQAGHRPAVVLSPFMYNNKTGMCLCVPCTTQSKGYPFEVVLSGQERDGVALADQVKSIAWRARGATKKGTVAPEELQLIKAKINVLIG
PrPC surface inh – inhibitors of human cell surface prion protein PrPC. AID 720596. hit rate 0.43% among 370,000. TR-FRET read-out. inhibition, % at 13.8 µM; in the data active = inhibition above about 24%
A number is an active result; 0 = inactive; - = not tested or not shown; + = active, no number. Sampled rows, rich in hits. Any-hit rate of the full collection: about 1.1%.

SMILES | PrP 5UTR inh | BJeLR viability | MazEF act | PrPC surface inh
Cc1cc2cc(C#N)c(NCCNC(=S)NCCCN3CCOCC3)nc2cc1C | 0 | 0 | 0 | 0
CSc1ccccc1NC(=O)Nc1cccc(Cl)c1 | 0 | 0 | 119.1 | 0
COC(=O)N1Cc2ccnnc2CC1c1ccccc1-c1ccc(F)cc1 (stereo not drawn) | - | - | - | 0
COc1ccc2nc3cc(Cl)ccc3c(C#N)c2c1 | 0 | 0 | 142.2 | 0
CCOC(=O)N1CCN(C(=O)C[C@H]2C[C@@]3(C(=O)OCC)CCCC4=C3N(CCC4)C2=O)CC1 | - | - | - | 0
O=C(NC(=S)Nc1ccccc1[N+](=O)[O-])c1ccccc1 | 0 | 0 | 0 | 0
N/C(=N\OC(=O)c1ccc(=O)n(Cc2ccccc2)c1)c1ccccn1 | 0 | 0 | 0 | 0
COC(=O)c1ccc(/C=N/Nc2nc(-c3ccc(C)cc3)cs2)cc1 | 0 | 0 | 52 | -
O=C(Nc1ccccc1)c1nn(-c2ccccc2)c(=O)cc1C(F)(F)F | 0 | 0 | 380.8 | 0
Cc1ccc(C(=O)NNC(=O)c2ccc(S(=O)(=O)N3CCCCC3)cc2)cc1 | 0 | - | 0 | 0
Cn1c(=O)c(Nc2ccc(O)cc2)c2c3c(cccc31)C(=O)c1ccccc1-2 | 0 | 0 | 64 | 0
CCCCCCCCCC[n+]1cccc2c3ccccc3ccc21 | 0 | 60 | 0 | 0
Cc1cc(C)n(CC(=O)c2ccc(Br)cc2)c(=O)c1C#N | 0 | 0 | 0 | 0
COC(=O)c1cc2c(c3c4cc(OC)ccc4n(S(=O)(=O)c4ccc(OC)cc4)c13)C(=O)N(Cc1ccc(C(F)(F)F)cc1)C2 | - | - | - | 0
COc1ccc(N2CCN(CCCNC(=O)Cn3c(=O)c4cccn4c4c(C)ccnc43)CC2)cc1 | - | - | - | 0
Cc1ccc(C)c(S(=O)(=O)NC(C)C(=O)Nc2ccc(-c3nc4ccccc4s3)cc2)c1 (stereo not drawn) | 0 | 0 | 52 | 0
O=C(c1ccc2c(=O)n(Cc3ccc4c(c3)OCO4)c(=O)[nH]c2c1)N1CCN(c2ccccc2)CC1 | 0 | 0 | 62 | 0
CC(C)(O)/C=C/C(=O)[C@](C)(O)C1[C@H](O)C[C@@]2(C)C3CC=C4C(C=C(O[C@@H]5O[C@H](CO)[C@@H](O)[C@H](O)[C@H]5O)C(=O)C4(C)C)[C@]3(C)C(=O)C[C@]12C (stereo partly drawn) | 0 | - | 0 | 0
COc1cccc(C(=O)N(CCN2CCOCC2)Cc2ccc(OC)c(OC)c2)c1 | - | - | - | 0
O=c1c2nncn2c2cc(C(F)(F)F)ccc2n1CCNc1ncc(C(F)(F)F)cc1Cl | 0 | 0 | 0 | 0
C[C@H](O)[C@@H]1CN2CCc3c([nH]c4c(-c5ccccc5)cccc34)[C@@H]2C[C@@H]1N(C)C(=S)NCCc1ccccc1 | - | - | - | 0
COC(=O)C1CC23C=CCN4CCC5(c6ccccc6NC15C2C)C43 (stereo not drawn) | 0 | 57.4 | 0 | 0
COc1ccc2nc(C)cc(N/N=C/c3ccc(F)cc3)c2c1 | 0 | 93 | 0 | 0
CC(=O)C1=C(c2cccc([N+](=O)[O-])c2)N(C(C)=O)n2c(C)nnc2S1 | 0 | 0 | 51.6 | 0
O=C(/C=C/c1ccccc1)CC(=O)c1ccccc1O | 0 | 0 | 55.2 | 0
SMILES | PrP 5UTR inh | BJeLR viability | MazEF act | PrPC surface inh
CCn1c(/C=C/c2c(C)[nH]c3ccccc23)nc2ccccc2c1=O | 0 | 0 | 105.5 | 0
Cc1c2ccncc2c(C)c2c1[nH]c1ccccc12 | 0 | 0 | 0 | -
COc1cccc2nc3cc(C)c(C)cc3nc12 | 0 | 58.5 | 0 | 0
CN(CC(=O)Nc1ccccc1Br)c1ncnc2sccc12 | 0 | 0 | 57.3 | 0
COC(=O)C1=C(C)N(Cc2ccccc2C(F)(F)F)C(=NCc2ccccc2C(F)(F)F)NC1c1ccc(F)cc1 (stereo not drawn) | - | - | - | 0
COC(=O)Nc1nc(C)c(C(=O)c2ccccc2)s1 | 0 | 0 | 0 | 0
CC[C@]12c3[nH]c4cc(CCC(=O)N(C)C)ccc4c3CCN1C(=O)[C@@H](CC(=O)NCCc1ccccn1)C[C@@H]2C(=O)N1CCN(C(=O)c2ccco2)CC1 | 0 | - | 0 | 0
CC(=O)Nc1cc(Cl)c(N=Cc2ccc(O)cc2O)cc1Cl | 0 | 0 | 106.2 | 0
C=C1C(=O)O[C@H]2C[C@H]1[C@@H](OC(C)=O)C/C(C)=C/CC/C(C)=C\CC[C@]2(C)O | 0 | - | 0 | 38.5
COc1ccc(OC)c(CN2C(=O)CN(S(C)(=O)=O)CC2(C)c2nnnn2C2CCCC2)c1 (stereo not drawn) | - | - | - | 0
CC(Sc1ncnc2sccc12)C(=O)Nc1ccc(C(N)=O)cc1 (stereo not drawn) | 0 | 0 | 54 | 0
CCOC(=O)[C@H]1[C@H]2COc3ccc(Br)cc3[C@H]2N2C(=O)CN(Cc3ccc(C)cc3)C(=O)[C@@]12C | 0 | - | 161.5 | 0
O=C(COC(=O)c1ccccc1Cl)NCc1cccs1 | - | - | 0 | 0
N/C(=N\OC(=O)c1cccc([N+](=O)[O-])c1)c1ccccn1 | 0 | 0 | 0 | 0
CCOC(=O)Nc1nc(C)c(C(=O)c2ccc(Cl)cc2)s1 | 0 | 0 | 86.3 | 0
CCC(C)C(N)C1=NC(C(=O)N[C@@H](CC(C)C)C(=O)N[C@H](CCC(=O)O)C(=O)N[C@H](C(=O)N[C@H]2CCCCNC(=O)[C@H](CC(N)=O)NC(=O)[C@@H](CC(=O)O)NC(=O)[C@H](Cc3cnc[nH]3)NC(=O)[C@@H](Cc3ccccc3)NC(=O)[C@H]([C@@H](C)CC)NC(=O)[C@@H](CCCN)NC2=O)[C@@H](C)CC)CS1 (stereo partly drawn) | 0 | - | 386.6 | 0
O[C@@H](Cc1ccccc1)[C@@H](/C=C/c1ccccc1)N(Cc1ccccc1)Cc1ccccc1 | - | - | - | 0
CCOC(=O)c1c2c(n(-c3ccc(OC)cc3)c1C)C(=O)C(=O)c1ccccc1-2 | 0 | - | 0 | -
COc1ccc(/C=C/c2cc(C(=O)O)c3ccccc3n2)cc1 | 71 | 0 | 0 | 0
N#Cc1ccc(Cn2ccc3ccc(-c4ccc5ccn(Cc6ccccc6)c5c4)cc32)cc1 | - | - | - | 0
C=CCN1C(=O)c2n[nH]c(C(C)C)c2C1c1ccc2c(c1)OCO2 (stereo not drawn) | - | - | - | 0
O=C1C=C(c2cccs2)C[C@H](c2ccccc2)[C@H]1n1nnc([N+](=O)[O-])n1 | 0 | 82.6 | 0 | 0
Clc1ccc(-c2nnc3sc(-c4ccc(Br)o4)nn23)cc1 | 0 | - | + | 0
O=C(Nc1ccc(F)cc1)Nc1ccc(N2CCCC2)c(S(=O)(=O)Nc2ccccc2Cl)c1 | 0 | 0 | 52.7 | 0
COc1cc(NC(=O)Cn2c(=O)n(CC3CCCO3)c(=O)c3cc(OC)c(OC)cc32)cc(OC)c1 (stereo not drawn) | 0 | 0 | 0 | 0
SMILES | PrP 5UTR inh | BJeLR viability | MazEF act | PrPC surface inh
COc1ccc2ccccc2c1/C=N/N1C(=O)CSC1=S | 0 | 0 | 0 | 0
CN(C)/C=c1\sc2c(C#N)cc(C(=O)c3ccc(Br)cc3)n2c1=O | 0 | 0 | + | 0
Cc1cc(C)c(NC(=O)Cn2nnc(C(=O)NCc3ccc4c(c3)OCO4)c2N)c(C)c1 | 0 | 0 | 70 | -
C=CCN(CC#Cc1ccc(OC)cc1)CC=C | - | - | - | 0
CC1CCc2c(sc3nc(C(C)(C)C)nc(N4CCN(C(=O)CCl)CC4)c23)C1 (stereo not drawn) | 0 | 84.5 | 0 | 0
Cc1nn(C(C)C(=O)N2CCCCC2)c(=O)c2c1sc1ccccc12 (stereo not drawn) | 0 | 0 | 0 | 0
Cc1ccc(OCC(=O)Nc2ccc(Cl)cc2)c(-n2nc3ccccc3n2)c1 | 0 | 0 | 69 | 0
Cc1cc(C)cc(N2C(=O)NC(=O)/C(=C\c3cc(C)n(C)c3C)C2=O)c1 | 0 | 0 | 92.2 | 0
CCN(C(=O)C1CCCN(c2nnc(-n3cccc3)s2)C1)c1ccccc1C (stereo not drawn) | - | - | - | 0
